# Assay results: PubChem BioAssay (NCI)
# This is part of a sample that, as a whole, favours compounds with a hit. Of some 79,000 tested, about 15% had one in any assay. Values without a mark were called inactive. Calls of active or inactive are those of the source. Cut-off read from the data, not from the text of the source: active = growth inhibition above about 70%; inactive = the rest.
# Tests used:
# [1] = NCI Yeast Anticancer Drug Screen. Data for the mlh1 strain (AID 171);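 note: 0% = growth of vehicle-treated control cultures of the same strain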; details: S. cerevisiae mlh1 strain growth inhibition, active compounds read high
# Procedure, shortened: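 Here the genetically defined yeast mutant is grown with each compound, and the extent to which its growth falls below that of vehicle-exposed cells is reported.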
# [2] = NCI Yeast Anticancer Drug Screen. Data for the mlh1 rad18 strain (AID 175); details: S. cerevisiae mlh1 rad18 strain growth inhibition, active compounds read high
# Procedure, shortened: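 In this whole-cell yeast screen, a strain with altered DNA damage repair is challenged with compound, and its growth is measured against matched vehicle-treated controls.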
# [3] = NCI Yeast Anticancer Drug Screen. Data for the rad18 strain (AID 177); details: S. cerevisiae rad18 mutant growth inhibition, active compounds read high
# Procedure, shortened: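 Screen uses a yeast strain with a defined lesion in DNA damage repair; compound effect is read as loss of growth compared to untreated vehicle cultures.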
# [4] = NCI Yeast Anticancer Drug Screen. Data for the rad52 strain (AID 147);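 note: 0% = growth of vehicle-treated control cultures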; details: S. cerevisiae rad52 mutant growth inhibition, active compounds read high
# Procedure, shortened: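 Measured: yeast growth inhibition. System: strain with a defined DNA damage repair alteration. Reference: vehicle-treated control cultures.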
# [5] = NCI Yeast Anticancer Drug Screen. Data for the wt1 strain (AID 149);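 note: 0% = growth of vehicle-treated wt1 cultures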; details: S. cerevisiae wt1 strain (SPY 50644) growth inhibition, active compounds read high
# Procedure, shortened: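 Growth inhibition read against vehicle controls after compound exposure of the wt1 yeast strain.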
# [6] = NCI Yeast Anticancer Drug Screen. Data for the rad50EPP+ strain (AID 151);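 note: 0% = growth of vehicle-treated control cultures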; details: S. cerevisiae rad50 mutant strain, active compounds read high
# Procedure, shortened: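 One strain with a rad50 alteration (rad50EPP+) was compound-treated, its growth then compared to that of vehicle controls.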
# [7] = NCI Yeast Anticancer Drug Screen. Data for the rad50 strain (AID 155);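 note: 0% = growth of vehicle-only cultures of the same strain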; details: S. cerevisiae rad50 strain growth inhibition, active compounds read high
# Procedure, shortened: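 Readout: growth inhibition relative to vehicle-treated cultures. Compound exposure was carried out in a genetically defined yeast strain deficient in DNA damage repair.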
# [8] = NCI Yeast Anticancer Drug Screen. Data for the mec2-1 strain (AID 157); details: S. cerevisiae mec2-1 strain, active compounds read high
# Procedure, shortened: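 Test agents were screened against the mec2-1 yeast strain, with defined DNA repair or cell cycle alteration. Growth was scored as inhibition against vehicle-only controls.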
# [9] = NCI Yeast Anticancer Drug Screen. Data for the rad14 strain (AID 159);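 note: 0% = growth of vehicle-treated control cultures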; details: S. cerevisiae rad14 strain growth inhibition, active compounds read high
# Procedure, shortened: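 Growth inhibition vs vehicle controls; genetically altered yeast strain (DNA damage repair defect) treated with test compounds.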
# [10] = NCI Yeast Anticancer Drug Screen. Data for the sgs1 mgt1 strain (AID 161);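 note: 0% = growth of cultures given vehicle only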; details: S. cerevisiae sgs1 mgt1 strain, active compounds read high
# Procedure, shortened: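 Mutant yeast exposed to compound; growth scored against vehicle-only wells.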
# [11] = NCI Yeast Anticancer Drug Screen. Data for the CLN2oe strain (AID 163);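 note: 0% = growth of vehicle-only control cultures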; details: S. cerevisiae CLN2oe strain, active compounds read high
# Procedure, shortened: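 Here, growth inhibition in a cell-cycle-altered yeast strain after compound exposure was quantified against vehicle control growth.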
# [12] = NCI Yeast Anticancer Drug Screen. Data for the cln2 rad14 strain (AID 165);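 note: 0% = growth equal to vehicle treated cultures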; details: S. cerevisiae cln2 rad14 strain, active compounds read high
# Procedure, shortened: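 Growth of compound-exposed yeast (cln2 rad14 genotype) measured and expressed as inhibition relative to vehicle.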
# [13] = NCI Yeast Anticancer Drug Screen. Data for the bub3 strain (AID 167); details: S. cerevisiae bub3 mutant strain, active compounds read high
# Procedure, shortened: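 Readout: yeast growth inhibition, expressed relative to vehicle-only wells. The test organism is a mutant strain from a panel with lesions in DNA repair or checkpoint genes.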
# [14] = NCI Yeast Anticancer Drug Screen. Data for the wt2 strain (AID 169);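 note: 0% = growth of vehicle-treated yeast cultures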; details: S. cerevisiae wt2 strain growth inhibition, active compounds read high
# Procedure, shortened: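 Genetically defined yeast strains from a DNA-repair/cell-cycle panel were used. Compound-exposed yeast growth was measured, and the inhibition was calculated relative to vehicle treatment.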
# [15] = NCI Yeast Anticancer Drug Screen. Data for the sgs1 strain (AID 173);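 note: 0% = growth of vehicle-only control cultures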; details: S. cerevisiae sgs1 mutant, active compounds read high
# Procedure, shortened: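 Relative growth inhibition, referenced to vehicle, was determined in a yeast strain with a defined alteration affecting DNA damage repair or cell cycle control after compound exposure.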
# [16] = NCI Yeast Anticancer Drug Screen. Data for the mgt1 strain (AID 153); details: S. cerevisiae mgt1 mutant growth inhibition, active compounds read high
# Procedure, shortened: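 After exposure of the mgt1 yeast mutant to compound, growth was measured and reported as inhibition compared with vehicle controls.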
# [17] = at 5.0 µM (retest, dose inferred, filed as 0.5)
# [18] = at 50.0 µM (retest, dose inferred, filed as 5.0)
structure (smiles),measurement,setting,value
COc1ccc(C2CC(C)(N3CCCC3)Oc3cc4c(cc32)OCO4)cc1 (centres undefined),growth inhibition,[1]; at 1.2 µM,3%
same,growth inhibition,[1]; at 3.7 µM,-1%
same,growth inhibition,[1]; at 11.0 µM,-4%
same,growth inhibition,[1]; at 33.0 µM,13%
same,growth inhibition,[1]; at 100.0 µM,83% (active)
same,growth inhibition,[2]; [17],2%
same,growth inhibition,[2]; [18],75% (active)
same,growth inhibition,[2]; at 50.0 µM,76.7% (active)
same,growth inhibition,[3]; at 1.2 µM,5%
same,growth inhibition,[3]; at 3.7 µM,7%
same,growth inhibition,[3]; at 11.0 µM,12%
same,growth inhibition,[3]; at 33.0 µM,35%
same,growth inhibition,[3]; at 100.0 µM,77% (active)
O=C1C(=O)N(c2ccccc2)[C@@]2(c3ccccc3)C(=Nc3ccccc3)OC(c3ccccc3)=C12,growth inhibition,[4]; at 1.2 µM,0%
same,growth inhibition,[4]; at 3.7 µM,0%
same,growth inhibition,[4]; at 11.0 µM,3%
same,growth inhibition,[4]; at 33.0 µM,4%
same,growth inhibition,[4]; at 100.0 µM,40%
same,growth inhibition,[5]; at 1.2 µM,-2%
same,growth inhibition,[5]; at 3.7 µM,-1%
same,growth inhibition,[5]; at 11.0 µM,-1%
same,growth inhibition,[5]; at 33.0 µM,2%
same,growth inhibition,[5]; at 100.0 µM,31%
same,growth inhibition,[6]; at 1.2 µM,-3%
same,growth inhibition,[6]; at 3.7 µM,-1%
same,growth inhibition,[6]; at 11.0 µM,2%
same,growth inhibition,[6]; at 33.0 µM,31%
same,growth inhibition,[6]; at 100.0 µM,84% (active)
same,growth inhibition,[7]; at 1.2 µM,-1%
same,growth inhibition,[7]; at 3.7 µM,-2%
same,growth inhibition,[7]; [17],0%
same,growth inhibition,[7]; at 11.0 µM,0%
same,growth inhibition,[7]; at 33.0 µM,3%
same,growth inhibition,[7]; [18],4%
same,growth inhibition,[7]; at 50.0 µM,21.6%
same,growth inhibition,[7]; at 100.0 µM,36%
same,growth inhibition,[8]; at 1.2 µM,-2%
same,growth inhibition,[8]; at 3.7 µM,-1%
same,growth inhibition,[8]; [17],-30%
same,growth inhibition,[8]; at 11.0 µM,0%
same,growth inhibition,[8]; at 33.0 µM,6%
same,growth inhibition,[8]; [18],45%
same,growth inhibition,[8]; at 50.0 µM,10.5%
same,growth inhibition,[8]; at 100.0 µM,41%
same,growth inhibition,[9]; at 1.2 µM,-1%
same,growth inhibition,[9]; at 3.7 µM,1%
same,growth inhibition,[9]; at 11.0 µM,3%
same,growth inhibition,[9]; at 33.0 µM,8%
same,growth inhibition,[9]; at 100.0 µM,57%
same,growth inhibition,[10]; [17],49%
same,growth inhibition,[10]; [18],96% (active)
same,growth inhibition,[10]; at 50.0 µM,52%
same,growth inhibition,[11]; at 1.2 µM,2%
same,growth inhibition,[11]; at 3.7 µM,0%
same,growth inhibition,[11]; at 11.0 µM,1%
same,growth inhibition,[11]; at 33.0 µM,9%
same,growth inhibition,[11]; at 100.0 µM,47%
same,growth inhibition,[12]; [17],-1%
same,growth inhibition,[12]; [18],21%
same,growth inhibition,[12]; at 50.0 µM,32.9%
same,growth inhibition,[13]; at 1.2 µM,-1%
same,growth inhibition,[13]; at 3.7 µM,-6%
same,growth inhibition,[13]; [17],-5%
same,growth inhibition,[13]; at 11.0 µM,-5%
same,growth inhibition,[13]; at 33.0 µM,-5%
same,growth inhibition,[13]; [18],9%
same,growth inhibition,[13]; at 50.0 µM,4.75%
same,growth inhibition,[13]; at 100.0 µM,20%
same,growth inhibition,[14]; at 1.2 µM,-3%
same,growth inhibition,[14]; at 3.7 µM,-5%
same,growth inhibition,[14]; at 11.0 µM,72% (active)
same,growth inhibition,[14]; at 33.0 µM,93% (active)
same,growth inhibition,[14]; at 100.0 µM,96% (active)
same,growth inhibition,[1]; at 1.2 µM,-3%
same,growth inhibition,[1]; at 3.7 µM,-4%
same,growth inhibition,[1]; at 11.0 µM,62%
same,growth inhibition,[1]; at 33.0 µM,93% (active)
same,growth inhibition,[1]; at 100.0 µM,95% (active)
same,growth inhibition,[15]; at 1.2 µM,-3%
same,growth inhibition,[15]; at 3.7 µM,2%
same,growth inhibition,[15]; at 11.0 µM,74% (active)
same,growth inhibition,[15]; at 33.0 µM,93% (active)
same,growth inhibition,[15]; at 100.0 µM,96% (active)
same,growth inhibition,[2]; [17],1%
same,growth inhibition,[2]; [18],-8%
same,growth inhibition,[2]; at 50.0 µM,40.1%
same,growth inhibition,[3]; at 1.2 µM,-3%
same,growth inhibition,[3]; at 3.7 µM,0%
same,growth inhibition,[3]; at 11.0 µM,2%
same,growth inhibition,[3]; at 33.0 µM,4%
same,growth inhibition,[3]; at 100.0 µM,30%
OC(Cc1cccc2ccccc12)CN1CCC(c2ccccc2)CC1 (centres undefined),growth inhibition,[4]; at 1.2 µM,52%
same,growth inhibition,[4]; at 3.7 µM,66%
same,growth inhibition,[4]; at 11.0 µM,69%
same,growth inhibition,[4]; at 33.0 µM,91% (active)
same,growth inhibition,[4]; at 100.0 µM,97% (active)
same,growth inhibition,[5]; at 1.2 µM,12%
same,growth inhibition,[5]; at 3.7 µM,28%
same,growth inhibition,[5]; at 11.0 µM,34%
same,growth inhibition,[5]; at 33.0 µM,61%
same,growth inhibition,[5]; at 100.0 µM,75% (active)
same,growth inhibition,[6]; at 1.2 µM,24%
same,growth inhibition,[6]; at 3.7 µM,5%
same,growth inhibition,[6]; at 11.0 µM,23%
same,growth inhibition,[6]; at 33.0 µM,38%
same,growth inhibition,[6]; at 100.0 µM,60%
same,growth inhibition,[16]; at 1.2 µM,64%
same,growth inhibition,[16]; at 3.7 µM,72% (active)
same,growth inhibition,[16]; at 11.0 µM,81% (active)
same,growth inhibition,[16]; at 33.0 µM,96% (active)
same,growth inhibition,[16]; at 100.0 µM,99% (active)
same,growth inhibition,[7]; at 1.2 µM,6%
same,growth inhibition,[7]; at 3.7 µM,53%
same,growth inhibition,[7]; [17],55%
same,growth inhibition,[7]; at 11.0 µM,66%
same,growth inhibition,[7]; at 33.0 µM,86% (active)
same,growth inhibition,[7]; [18],68%
same,growth inhibition,[7]; at 50.0 µM,86.7% (active)
same,growth inhibition,[7]; at 100.0 µM,96% (active)
same,growth inhibition,[8]; at 1.2 µM,17%
same,growth inhibition,[8]; at 3.7 µM,26%
same,growth inhibition,[8]; [17],13%
same,growth inhibition,[8]; at 11.0 µM,50%
same,growth inhibition,[8]; at 33.0 µM,86% (active)
same,growth inhibition,[8]; [18],57%
same,growth inhibition,[8]; at 50.0 µM,45.7%
same,growth inhibition,[8]; at 100.0 µM,97% (active)
same,growth inhibition,[10]; [17],51%
same,growth inhibition,[10]; [18],41%
same,growth inhibition,[10]; at 50.0 µM,71.2% (active)
same,growth inhibition,[11]; at 1.2 µM,63%
same,growth inhibition,[11]; at 3.7 µM,74% (active)
same,growth inhibition,[11]; at 11.0 µM,86% (active)
same,growth inhibition,[11]; at 33.0 µM,94% (active)
same,growth inhibition,[11]; at 100.0 µM,97% (active)
same,growth inhibition,[12]; [17],58%
same,growth inhibition,[12]; [18],76% (active)
same,growth inhibition,[12]; at 50.0 µM,74.2% (active)
same,growth inhibition,[13]; at 1.2 µM,39%
same,growth inhibition,[13]; at 3.7 µM,41%
same,growth inhibition,[13]; [17],64%
same,growth inhibition,[13]; at 11.0 µM,54%
same,growth inhibition,[13]; at 33.0 µM,79% (active)
same,growth inhibition,[13]; [18],87% (active)
same,growth inhibition,[13]; at 50.0 µM,69.2%
same,growth inhibition,[13]; at 100.0 µM,97% (active)
same,growth inhibition,[1]; at 1.2 µM,31%
same,growth inhibition,[1]; at 3.7 µM,38%
same,growth inhibition,[1]; at 11.0 µM,48%
same,growth inhibition,[1]; at 33.0 µM,84% (active)
same,growth inhibition,[1]; at 100.0 µM,98% (active)
same,growth inhibition,[15]; at 1.2 µM,60%
same,growth inhibition,[15]; at 3.7 µM,59%
same,growth inhibition,[15]; at 11.0 µM,67%
same,growth inhibition,[15]; at 33.0 µM,83% (active)
same,growth inhibition,[15]; at 100.0 µM,97% (active)
same,growth inhibition,[2]; [17],74% (active)
same,growth inhibition,[2]; [18],89% (active)
same,growth inhibition,[2]; at 50.0 µM,69.8%
same,growth inhibition,[3]; at 1.2 µM,30%
same,growth inhibition,[3]; at 3.7 µM,38%
same,growth inhibition,[3]; at 11.0 µM,54%
same,growth inhibition,[3]; at 33.0 µM,65%
same,growth inhibition,[3]; at 100.0 µM,87% (active)
